Source: PubChem BioAssay (several laboratories)
Efflux pump mplx: inhibitors of Candida antifungal efflux pumps expressed in yeast; S. cerevisiae Candida pump triplex, Nile Red efflux; inhibition, % at 10 µM; hit rate 0.44% among 330,000;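 active = plate passing quality check with inhibition over a set limit, or well fluorescence over plate mean plus 4 SD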;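 note: Nile Red retained in pooled yeast measured as flow cytometry median fluorescence; 0% = buffer negative control and 100% = Enniatin B positive control; higher means more Nile Red kept so more efflux inhibition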
SUMO Mot1 rescue: blocks SUMOylation pathway, rescuing yeast Mot1-301 growth; S. cerevisiae Mot1-301 growth rescue, ATP luminescence, 38.5C; percent above DMSO median, 100 means doubled; growth rescue, % at 18.8 µM; hit rate 1% among 320,000;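 active = every valid replicate shows activation above 250% relative to neutral control wells; inactive = the rest, any valid replicate at or below 250%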;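 note: OY570 slx delta 5 strain wells were the positive control but not used for scaling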
AI-2 QS modul: Vibrio harveyi AI-2 quorum sensing modulation; Vibrio harveyi JMH597 AI-2 luminescence/OD600 ratio, 9 h; hits give low values; strain lacks LuxN and CqsS sensors; 0 = neutral-control median; activity change, % at 7.5 µM; hit rate 0.4% among 300,000; in the data active = activity change below about -75%, passing the limit was not always enough;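 note: luminescence divided by OD600 gain over 9 h not by final OD600 alone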
ATG4B inh: inhibitors of human ATG4B cysteine protease; Q9Y4P1; inhibition, % at 8.33 µM; hit rate 0.51% among 340,000; ATG4B cleavage of LC3-PLA2, NBD-HPC fluorescence, 1 h; in the data active = inhibition above about 40%
Target sequence (Q9Y4P1 whole entry, looked up): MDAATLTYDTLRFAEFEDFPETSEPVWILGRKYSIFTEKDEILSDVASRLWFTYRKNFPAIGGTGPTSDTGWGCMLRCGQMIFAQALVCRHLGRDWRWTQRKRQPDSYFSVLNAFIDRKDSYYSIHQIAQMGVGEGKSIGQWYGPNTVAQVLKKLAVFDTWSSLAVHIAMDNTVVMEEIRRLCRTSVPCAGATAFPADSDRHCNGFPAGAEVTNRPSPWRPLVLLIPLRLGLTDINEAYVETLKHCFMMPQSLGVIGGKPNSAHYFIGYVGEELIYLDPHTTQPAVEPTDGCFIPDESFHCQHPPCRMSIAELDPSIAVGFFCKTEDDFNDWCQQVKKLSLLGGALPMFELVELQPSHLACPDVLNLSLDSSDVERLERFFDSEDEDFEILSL
V-ATPase pHluor: yeast V-ATPase proton transport regulation by pHLuorin; S. cerevisiae, pHLuorin cytosolic pH fluorescence; response, % at 10 µM; hit rate 0.37% among 350,000; AID 504577; in the data active = response mostly above about 7.3%, no sharp cut-off; inactive = mostly below about 5.4%; note: actives read high
Yeast Mot1 SUMO: yeast SUMO pathway inhibition in dose response; shares compounds with SUMO Mot1 rescue; S. cerevisiae Mot1-301 galactose growth, ATP luminescence, 24 h; -100 = growth of slx-deleted rescue strain; AID 493004; growth activity, percent, % at 42 µM; 2,300 tested, under 10 active;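 active = Signal drops as the depositor expects, and the fitted half-maximal dose is no more than ten times the top valid tested dose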;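 note: more negative values mean stronger growth rescue toward the control strain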
Numbers without * were called inactive. Shown are actives, neighbours in structure and some others; about 2.5% of the full set was active somewhere.

O=c1[nH]c(=O)n(C2CCCO2)cc1Br (stereo not given) was read as Efflux pump mplx 0, SUMO Mot1 rescue 678*, AI-2 QS modul 13, ATG4B inh -9, V-ATPase pHluor -3 and Yeast Mot1 SUMO 1.
`CCCCc1ccc(NC(=O)CSCc2cc(=O)[nH][nH]2)cc1` gave Efflux pump mplx 0, SUMO Mot1 rescue 8, AI-2 QS modul -18, ATG4B inh -8 and V-ATPase pHluor -1.
Screening CC(C)Nc1nc(Cl)nc(NNC(=O)C(C)Oc2ccccc2)n1 (stereo not given) returned Efflux pump mplx 0, SUMO Mot1 rescue 36, AI-2 QS modul -19, ATG4B inh -7 and V-ATPase pHluor -2.
For COc1ccc(NC(=O)CSc2nnc(-c3ccccn3)n2-c2ccccc2)cc1OC the results were Efflux pump mplx 0, SUMO Mot1 rescue 475*, AI-2 QS modul 25, ATG4B inh 0, V-ATPase pHluor 1 and Yeast Mot1 SUMO 0.
For O=C1NC(Cc2ccccc2)c2nc3ccc(F)cc3c(=O)n2-c2cc(Cl)ccc21 (stereo not given) the results were Efflux pump mplx 0 and SUMO Mot1 rescue -2.
For Cc1nc(NC(=O)CN2CCN(c3ccccc3F)CC2)sc1C(=O)N(C)C the results were Efflux pump mplx 0, SUMO Mot1 rescue -12, AI-2 QS modul -6, ATG4B inh 4 and V-ATPase pHluor -2.
For CCOC(=O)c1cc([N+](=O)[O-])c([N+](=O)[O-])cc1NC(C)=O the results were Efflux pump mplx 0, SUMO Mot1 rescue 487*, AI-2 QS modul 11, ATG4B inh 8, V-ATPase pHluor 15* and Yeast Mot1 SUMO 0.
O=C(NCCc1nc2ccc(Cl)cc2[nH]1)C1CCC(=O)N(Cc2cccc(F)c2)C1 (stereo not given) was read as Efflux pump mplx 0, SUMO Mot1 rescue -2, AI-2 QS modul 15, ATG4B inh 2 and V-ATPase pHluor 0.
Screening Cc1ccc(NC2c3ncccc3C(=O)N2C2CCCCC2)cc1C (stereo not given) returned Efflux pump mplx 0, SUMO Mot1 rescue 395*, AI-2 QS modul -3, ATG4B inh 2, V-ATPase pHluor 4 and Yeast Mot1 SUMO -1.
For COc1ccccc1C(=O)NCC(=O)OCc1nnc(-c2ccccc2)o1 the results were V-ATPase pHluor 4.
O=C(CN1C(=O)NC2(CCCCCCC2)C1=O)NCc1ccccc1 was read as Efflux pump mplx 0, SUMO Mot1 rescue -1, ATG4B inh -6 and V-ATPase pHluor -4.
Screening Cc1ccc(S(=O)(=O)N2[C@@H](c3ccccc3)C(C(=O)O)=CC[C@H]2c2ccc(Cl)cc2)cc1 returned Efflux pump mplx 0, SUMO Mot1 rescue 377*, ATG4B inh 12, V-ATPase pHluor -5 and Yeast Mot1 SUMO -1.
CC(=O)Nc1nn(C)c2nc3ccc(C)cc3cc12 was read as Efflux pump mplx 0, SUMO Mot1 rescue 479*, AI-2 QS modul 10, ATG4B inh -6, V-ATPase pHluor 2 and Yeast Mot1 SUMO 0.
`FC(F)(F)c1cc(-c2ccco2)nc(N2CCN(c3ccccc3)CC2)n1` gave Efflux pump mplx 0, SUMO Mot1 rescue 21, AI-2 QS modul 6, ATG4B inh -3 and V-ATPase pHluor 2.
`Cc1onc(-c2ccccc2Cl)c1C(=O)N1CCc2ccccc2C1` gave Efflux pump mplx 1, SUMO Mot1 rescue 680*, AI-2 QS modul 8, ATG4B inh 1, V-ATPase pHluor -2 and Yeast Mot1 SUMO 0.
`Cc1ccccc1-n1nnnc1SCC(=O)NCC1CCCO1` (stereo not given) gave Efflux pump mplx 0, AI-2 QS modul 16, ATG4B inh -6 and V-ATPase pHluor 0.
CC(=O)CSc1ncnc2sc3c(c12)CCC3 was read as Efflux pump mplx 0, SUMO Mot1 rescue 24, AI-2 QS modul 19, ATG4B inh 19 and V-ATPase pHluor 2.
Cc1sc(NC(=O)c2ccc(=O)n(C)n2)nc1-c1ccccc1 was read as Efflux pump mplx 0, SUMO Mot1 rescue 4, AI-2 QS modul 2, ATG4B inh -7 and V-ATPase pHluor -2.
For Cc1ccc(-c2noc(C3CCCN(S(=O)(=O)c4ccc5ccccc5c4)C3)n2)o1 (stereo not given) the results were Efflux pump mplx 0, SUMO Mot1 rescue 765*, AI-2 QS modul 28, ATG4B inh -2, V-ATPase pHluor -5 and Yeast Mot1 SUMO 0.
Screening COc1cccc(-c2nn(-c3ccccc3)cc2/C=C(/NC(=O)c2ccccc2)C(=O)O)c1 returned Efflux pump mplx 0, SUMO Mot1 rescue 915*, AI-2 QS modul 30, ATG4B inh -8, V-ATPase pHluor 1 and Yeast Mot1 SUMO 0.
Screening CCCCCCn1c(CN2CCN(C(=O)OCC)CC2)nc2c1c(=O)n(C)c(=O)n2C returned Efflux pump mplx 0, SUMO Mot1 rescue -26, AI-2 QS modul 6, ATG4B inh 14 and V-ATPase pHluor 0.
For COc1ccc(CCCc2nnc(SCc3nc4ccccc4c(=O)[nH]3)n2C)c(C)c1 the results were Efflux pump mplx 0, SUMO Mot1 rescue -14, AI-2 QS modul -11, ATG4B inh -11 and V-ATPase pHluor -5.
CC(=O)NC1CCCN(O)C(=O)/C=C(\C)CCOC(=O)C(NC(C)=O)CCCN(O)C(=O)/C=C(\C)CCOC(=O)C(NC(C)=O)CCCN(O)C(=O)/C=C(\C)CCOC1=O (stereo not given) was read as Efflux pump mplx 0, SUMO Mot1 rescue 559*, AI-2 QS modul -33, ATG4B inh -22 and Yeast Mot1 SUMO 0.
`O=C(NCc1ccccn1)Nc1cccc(F)c1` gave Efflux pump mplx -1, SUMO Mot1 rescue -1, AI-2 QS modul 9, ATG4B inh -6 and V-ATPase pHluor -1.
`O=C(Nc1ccccc1F)C1CCN(C(=O)Cc2ccccc2)CC1` gave Efflux pump mplx 0, SUMO Mot1 rescue 684*, AI-2 QS modul 30, ATG4B inh -14, V-ATPase pHluor 1 and Yeast Mot1 SUMO 0.
CC1(OC(=O)CCc2ccccc2)C(=O)C=C2C=C(c3ccc(C#N)cc3)N(CC3CC3)C=C2C1=O (stereo not given) was read as Efflux pump mplx 0, SUMO Mot1 rescue 589*, AI-2 QS modul 24, ATG4B inh -3, V-ATPase pHluor -1 and Yeast Mot1 SUMO 0.
For Cc1cc(C)nc(SCC2COc3ccccc3O2)n1 (stereo not given) the results were Efflux pump mplx 0, SUMO Mot1 rescue 393*, AI-2 QS modul 24, ATG4B inh -6, V-ATPase pHluor 7 and Yeast Mot1 SUMO 1.
For COC(=O)c1sc2ccccc2c1NC(=O)c1ccc(S(=O)(=O)N2CCCC(C)C2)cc1 (stereo not given) the results were Efflux pump mplx 0, SUMO Mot1 rescue 511*, AI-2 QS modul 16, ATG4B inh 2, V-ATPase pHluor 3 and Yeast Mot1 SUMO 0.
`Cc1cccc(N2CCN(C(=O)CN3C(=O)NC(C)(C)C3=O)CC2)c1C` gave Efflux pump mplx 0, SUMO Mot1 rescue 527*, AI-2 QS modul 21, ATG4B inh -3, V-ATPase pHluor 0 and Yeast Mot1 SUMO 0.
